FBW7 act: human FBW7 E3 ligase activation, primary screen; AlphaScreen FBW7–phospho-cyclin E peptide binding, activator screen; 0.13% of 650,000 active; normalized activity (activation), % at 26.1 µM; in the data active = normalized activity above about 1.9%;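 also: purified mutant Fbw7 with reduced substrate affinity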
MITF primary: blocks human microphthalmia-associated transcription factor | O75030 | AlphaScreen MITF homodimerization, bead proximity signal | inhibition, % at 2.6 µM | 0.91% of 650,000 active | AID 1259374; in the data active = inhibition above about 50%;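 also: 0% = vehicle wells with protein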
TEAD-YAP block: TEAD-YAP interaction inhibition; inhibition, % at 9.12 µM; HEK-TIYL cells, TEAD-Gal4/YAP UAS-luciferase luminescence; 1.4% of 640,000 active; AID 1259422; in the data active = inhibition above about 32%;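 also: 0% = median of test compound wells and 100% = reference inhibitor wells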
GPR151 ag: human GPR151 activation; PathHunter beta-arrestin GPR151 cells, luminescence; AID 1508602; activation, % at 11.2 µM; 1% of 650,000 active; Q8TDV0; in the data active = activation above about 4.9%;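 also: 0% = median of compound wells and 100% = cells with positive control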
Target sequence (Q8TDV0 whole entry, looked up): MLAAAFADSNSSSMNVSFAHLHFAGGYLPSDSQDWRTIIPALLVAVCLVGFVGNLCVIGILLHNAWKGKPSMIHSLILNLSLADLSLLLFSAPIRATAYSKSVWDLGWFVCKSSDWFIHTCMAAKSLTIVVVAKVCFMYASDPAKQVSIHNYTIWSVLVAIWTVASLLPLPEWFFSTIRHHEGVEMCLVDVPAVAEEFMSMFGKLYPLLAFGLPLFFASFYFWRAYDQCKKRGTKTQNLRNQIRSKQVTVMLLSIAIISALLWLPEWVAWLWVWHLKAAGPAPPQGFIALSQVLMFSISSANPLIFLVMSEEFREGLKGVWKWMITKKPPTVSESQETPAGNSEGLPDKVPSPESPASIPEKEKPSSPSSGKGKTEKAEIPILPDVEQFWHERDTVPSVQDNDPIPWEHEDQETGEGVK
MITF inh conf: human MITF inhibition, confirmation; AID 1259372; AlphaScreen MITF homodimerization, biotin/His-MITF beads; inhibition, % at 2.6 µM; shares compounds with MITF primary; 16% of 4,700 active;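 active = inhibition above a cutoff derived from the DMSO control wells, cut at about 28% in these data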;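 also: 0% = MITF dimer wells with DMSO only; inhibitors lower the bead chemiluminescence by keeping MITF from dimerizing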
AS interf DR: counter-screen: compounds optically interfering with AlphaScreen | shares compounds with MITF primary | AlphaScreen optical interference counterscreen, cell-free | IC50, µM | 6% of 480 active; call rule not given here
AS interf ctr: counter-screen: compounds optically interfering with AlphaScreen. AID 1259376. inhibition, % at 2.6 µM. 7.6% of 4,700 active. LysRS AlphaScreen counterscreen, signal interference, triplicate. shares compounds with MITF primary;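 active = inhibition above a cutoff derived from the DMSO control wells, cut at about 30% in these data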
* marks the source's active call; other numbers are inactive results; nt = no result given. Sampled rows, rich in hits. Any-hit rate of the full collection: about 3.5%.

SMILES | FBW7 act | MITF primary | TEAD-YAP block | GPR151 ag | MITF inh conf | AS interf ctr | others
CCOC(=O)C1(Cc2ccccc2)NC(c2cccs2)C2C(=O)N(CC)C(=O)C21 (stereo not given) | -0.1 | 13.6 | -0.5 | 0.1 | nt | nt
COc1ccc(C(=O)COC(=O)CCC(=O)Nc2ccc(Cl)c(Cl)c2)cc1 | 0.2 | -6.3 | 1.6 | 1.9 | nt | nt
Cc1cc2c(c(=O)[nH]1)C(=O)O/C2=C\c1ccc(C)o1 | -0.7 | 54.9* | -0.7 | -0.6 | 70.3* | 6.6 | AS interf DR=>6.86
Cc1ccc(C2=NN(c3ccc([N+](=O)[O-])cc3)C(c3ccc(Cl)cc3)C2)cc1 (stereo not given) | 0.0 | 5.9 | 0.9 | 3.7 | nt | nt
COC(=O)C1=C(C)Nc2nnnn2C1c1cccc(O)c1 (stereo not given) | 0.0 | -12.2 | -0.1 | 1.3 | nt | nt
CC(C)NC(=O)C1CCN(Cc2cccc(Cl)c2Cl)CC1 | 0.4 | 53.5* | 7.1 | 1.1 | -21.1 | -0.9
O=[N+]([O-])c1ccccc1CN1CCN(C2CCCC2)CC1 | -0.1 | 72.9* | 1.3 | -0.5 | 9.1 | 1.7
CCOC(=O)C1CCN(Cc2nc3ccc(Cl)cc3n2CCO)CC1 | -0.2 | 72.2* | -3.1 | 0.6 | 7.6 | 13.6
COc1cccc(CNc2cccc(C)c2)c1OC | -0.4 | 78.4* | 4.2 | 3.3 | 10.6 | 4.7
CCOC(=O)c1cnc2c(C)c(C)ccc2c1NCc1ccco1 | 0.0 | 5.6 | -9.7 | 3.4 | nt | nt
COc1ccc2nc(N3CCCC3)sc2c1 | 0.0 | 12.3 | 2.5 | -6.2 | nt | nt
O=C(CN1C(=O)C2(SCC(=O)N2c2ccc(F)cc2)c2ccccc21)NCCc1ccccc1 (stereo not given) | -0.2 | -1.0 | 11.6 | 1.5 | nt | nt
COc1ccc2c(c1)C1NC(=S)N(c3cccc(C)c3)C(C)(O2)C1C(=O)Nc1ccc(C)cc1C (stereo not given) | -0.2 | 56.6* | 6.0 | 0.6 | 30.8* | 20.3 | AS interf DR=>5.71
Clc1cccc(CN2CCN(CC3CC4C=CC3C4)CC2)c1 (stereo not given) | -0.1 | 73.6* | -1.0 | 0.8 | 13.4 | 18.0
COc1ccc(O)c(C=Nc2ccc(Cl)cc2)c1 | 0.4 | 51.1* | -6.2 | 3.9 | -3.8 | -3.0
O=S(=O)(c1ccc(F)cc1)N1CCN(Cc2ccncc2)CC1 | -0.5 | 73.0* | 0.5 | -0.5 | 13.3 | 19.0
CCc1sc(/C=C(/C#N)C(=O)OC)cc1[N+](=O)[O-] | -0.1 | 13.9 | 7.4 | 0.7 | nt | nt
COc1ccc(C)cc1N(CC(=O)Nc1ccc(F)cc1F)S(C)(=O)=O | -0.1 | 51.5* | -6.5 | -0.3 | -1.6 | 13.0
COc1ccc(C2=CC(=C(C#N)C#N)c3cc4c(cc3O2)OCO4)cc1 | 0.0 | 6.9 | 7.5 | 1.6 | nt | nt
N#Cc1c(-c2ccc(Br)cc2)cc(C2CC2)nc1SCC(=O)c1ccccc1 | -0.2 | 66.4* | -3.7 | -0.4 | -7.1 | 15.7
Cc1ccc(C(C)(C)C)c(OCCNCCN)c1 | -0.2 | 79.8* | -2.6 | -0.8 | 3.0 | 3.6
COc1cccc(Nc2cc3c(cc2[N+](=O)[O-])C(=O)N(c2ccc(C)cc2)C3=O)c1 | -0.1 | -4.8 | 3.1 | 0.9 | nt | nt
C=CCc1cccc(Cl)c1OCCN1CCNCC1 | 0.4 | 55.6* | 7.1 | -0.2 | -14.4 | -1.9
Cc1ccc(-c2csc3nc[nH]c(=O)c23)cc1 | -0.1 | -13.1 | -2.2 | -1.5 | nt | nt
Cc1ccc(OCCOCCN2CCOCC2)c(Br)c1 | -0.2 | 75.4* | -16.2 | -0.2 | 7.0 | 3.0
SMILES | FBW7 act | MITF primary | TEAD-YAP block | GPR151 ag | MITF inh conf | AS interf ctr | others
CN(CCc1ccccn1)Cc1ccccc1[N+](=O)[O-] | 0.0 | 57.1* | 1.5 | -0.2 | 10.7 | 0.7
CCOC(=O)C1=C(C)OC(N)=C(C#N)C1c1ccc(OC)c(OC)c1 (stereo not given) | -0.1 | -0.4 | -0.6 | -0.1 | nt | nt
Cc1ccnc(NC(c2ccc3cccnc3c2O)c2sccc2C)c1 (stereo not given) | -1.1 | 21.6 | 29.5 | 0.4 | nt | nt
COc1ccc(S(=O)(=O)N(CC(=O)Nc2ccc(Cl)cc2)c2ccc(C)cc2)cc1OC | -0.1 | 2.9 | 7.5 | 0.2 | nt | nt
CC1CC(C)CN(C2CCN(Cc3ccccc3[N+](=O)[O-])CC2)C1 (stereo not given) | -0.2 | 57.6* | -4.6 | -0.8 | -0.3 | 2.7
COc1ccccc1CN1CCN(C(=O)c2cccnc2)CC1 | 0.0 | 57.4* | -0.2 | 0.8 | 5.8 | -8.1
O=C(Nc1ccccc1)OC1CCCCC1 | 0.5 | 2.9 | -42.3 | -1.2 | nt | nt
O=c1[nH]cnc2nc(-c3ccco3)c(-c3ccco3)nc12 | -1.1 | 86.9* | 0.3 | 0.2 | 60.2* | 4.7 | AS interf DR=>7.63
CC1=NC(=S)C2C(=O)O/C(=C/c3ccc(-c4cccc([N+](=O)[O-])c4)o3)C2=C1 (stereo not given) | -0.1 | 53.3* | -4.6 | -0.8 | 34.0* | 23.8
COc1cc(CN2CCN(S(=O)(=O)c3ccc(C)cc3)CC2)cc(OC)c1OC | 0.8 | 51.8* | 6.9 | -1.1 | -0.6 | 11.9
CCCCOCC(O)Cn1c(Cc2ccccc2)nc2ccccc21 (stereo not given) | -0.1 | 57.6* | -5.9 | 0.9 | 5.8 | 16.0
COc1ccc(COC(=O)C2=C(C)NC3=C(C(=O)CC(C)(C)C3)C2c2ccc(OC)cc2)cc1 (stereo not given) | 0.5 | -6.8 | 3.4 | 1.0 | nt | nt
CCOc1ccc(/C=C(/NC(=O)c2cc(OC)c(OC)c(OC)c2)C(=O)NN)cc1 | 0.0 | -2.7 | 2.4 | 0.8 | nt | nt
OC(CNCC(c1ccco1)N1CCCC1)COc1ccccc1 (stereo not given) | -0.3 | 53.7* | 5.9 | -1.9 | -4.2 | 1.1
CCOc1ccc(CN2CCC(C(=O)NCC3CCCO3)CC2)cc1 (stereo not given) | 0.0 | 35.5 | -3.2 | -0.1 | nt | nt
O=[N+]([O-])c1cnc(Nc2ccc(S(=O)(=O)Nc3nccs3)cc2)c([N+](=O)[O-])c1 | -0.1 | 9.4 | 0.1 | 1.1 | nt | nt
CC(=O)c1cccc(NC(=O)c2ccc(CN3CCOCC3)cc2)c1 | -0.2 | -19.3 | -5.3 | -0.2 | nt | nt
COc1ccc(S(=O)(=O)Oc2cccc(C=C3C(=O)NC(=S)NC3=O)c2)cc1 | 0.7 | 4.5 | 6.4 | -0.7 | nt | nt
CCOC(=O)C(=O)NN(C(=O)Nc1ccccc1)c1ccccc1OC | -0.1 | 7.2 | 4.2 | 1.4 | nt | nt
CCc1nc(-c2ccccc2)c2ccccn12 | 0.0 | 55.5* | 2.3 | 2.0 | 9.3 | 13.7
O=C(Nc1nc2ccc(NC(=O)C34CC5CC(CC(C5)C3)C4)cc2s1)c1ccccc1 | 0.3 | 3.9 | 24.1 | 0.5 | nt | nt
COc1ccc(C(=O)N2c3ccccc3C(N(C(=O)c3ccc(OC)cc3)c3ccccc3)CC2C)cc1 (stereo not given) | -0.1 | 11.9 | 5.4 | -2.1 | nt | nt
Cc1cccc(CNC(=O)c2cc(C(C)c3ccccc3)no2)n1 (stereo not given) | -0.1 | 10.7 | -5.6 | -1.1 | nt | nt
CC(=O)Nc1ccc(Nc2c([N+](=O)[O-])cc(C(F)(F)F)cc2[N+](=O)[O-])cc1 | 0.8 | 16.6 | 0.1 | 0.3 | nt | nt
Cc1ncc(CO)c(/C=N/NC(=O)c2ccc([N+](=O)[O-])cc2Cl)c1O | -0.2 | 67.1* | 10.3 | -0.6 | 13.3 | 96.4*
CON(C)C(=O)c1ccc2c(c1)CC(c1nc3ccc(-c4ccnc(N)n4)cc3[nH]1)CO2 (stereo not given) | 0.1 | 25.2 | 11.1 | -0.8 | nt | nt
CCOC(=O)c1cnc(-n2[nH]c(C)c(CCO)c2=O)[nH]c1=O | 0.1 | 86.2* | -4.4 | -0.8 | 13.3 | 64.5*

High-throughput results: PubChem, The Scripps Research Institute Molecular Screening Center
